A selection: hits, their analogues and other compounds. The true share with any hit is near 2.6%.
PHOSPHO1 inh: PubChem AID 1565; recombinant PHOSPHO1, absorbance phosphatase assay; 1.1% of 290,000 active; Phosphoethanolamine/phosphocholine phosphatase (Homo sapiens), Q8TCT1; inhibition, % at 13.3 µM; in the data active = inhibition above about 60%
Target sequence (Q8TCT1 whole entry, looked up): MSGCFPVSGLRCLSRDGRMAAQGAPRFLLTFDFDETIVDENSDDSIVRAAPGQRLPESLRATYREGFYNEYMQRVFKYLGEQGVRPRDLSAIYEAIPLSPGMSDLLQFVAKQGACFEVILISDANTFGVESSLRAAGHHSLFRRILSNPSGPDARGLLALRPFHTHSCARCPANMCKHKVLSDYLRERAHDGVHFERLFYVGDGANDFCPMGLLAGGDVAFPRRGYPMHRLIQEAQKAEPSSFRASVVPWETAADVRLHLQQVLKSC
PABP FP inh: PABP poly(A) RNA binding inhibitors, primary screen, biochemical, fluorescence polarization, uHTS; 1% of 290,000 active; calls only at 35 µM;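 note: calls also rest on retests at 20 µM and on dose response follow-up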
AI-2 QS modul: Vibrio harveyi AI-2 quorum sensing modulators, primary screen, JMH597 strain, luminescence/OD600 ratio; AID 2094, 2009; activity change, % at 7.5 µM; 0.4% of 300,000 active; Vibrio harveyi JMH597 AI-2 luminescence/OD600 ratio, 9 h; stronger effect = lower value; strain lacks LuxN and CqsS sensors; 0 = neutral-control median; in the data active = activity change below about -75%, passing the limit was not always enough; inconclusive = no clear call, values can overlap the other calls;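 note: luminescence divided by OD600 gain over 9 h not by final OD600 alone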
MLLE-PAM2 inh: inhibitors of PABP1 MLLE–PAM2 peptide binding, primary screen, biochemical, fluorescence polarization, FITC-PAM2, GST-MLLE | inhibition, % at 20 µM | Polyadenylate-binding protein 1 (Homo sapiens), P11940 | AID 588489, 2011 | 0.36% of 360,000 active; in the data active = inhibition above about 35%, passing the limit was not always enough;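 note: plate controls were DMSO wells with GST-MLLE for no effect and wells lacking GST-MLLE protein for full effect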
ABCB6 inh MLPCN: ABCB6 transporter inhibitors, primary screen, K562-ABCB6 cells, flow cytometry, MLPCN library; ATP-binding cassette sub-family B member 6 (Homo sapiens), Q9NP58; K562-ABCB6 porphyrin accumulation, 1 h; stronger effect = lower value; fluorescence ratio to DMSO, % at 10 µM; 0.19% of 360,000 active; AID 602162, 2011;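 active = fluorescence ratio to DMSO below 75%, the collection mean minus 3 SD; inconclusive = too few cells collected in the well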;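 note: signal is porphyrin accumulated inside mitochondria; 100% equals median channel fluorescence of DMSO control wells; lower ratio means ABCB6 inhibition with less porphyrin fluorescence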
eIF4H inh: human eIF4H binding inhibitors, primary screen, translation initiation inhibitor project, biochemical, uHTS, fluorescence polarization; Eukaryotic translation initiation factor 4H (Homo sapiens), Q15056; eIF4H fluorescence polarization binding assay; inhibition, % at 35 µM; 0.94% of 290,000 active; AID 2012, 2009;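 note: calls also rest on retests at 20 µM and on dose response follow-up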
* marks the source's active call; other numbers are inactive results; i = inactive; ? = inconclusive; nt = no result shown; + = active, no number. Unless noted, the rule behind the calls is not given here.

SMILES | PHOSPHO1 inh | PABP FP inh | AI-2 QS modul | MLLE-PAM2 inh | ABCB6 inh MLPCN | eIF4H inh
O=C1NC2(CCCCC2)C(=O)N1CCS(=O)(=O)Oc1ccc(Br)cc1 | 48.0 | i | 9.5 | 3.1 | 100.0 | -0.2
CCCCn1c2ccc(F)cc2c2nnc(SCCN3CCOCC3)nc21 | 9.4 | i | 13.6 | 45.1* | 104.0 | -7.3
COc1ccc(OC)c(S(=O)(=O)N2CCCCC2C(=O)N2CCN(c3ccccn3)CC2)c1 (stereo not given) | -12.2 | i | 5.3 | 38.3* | 102.0 | 5.2
Cc1oc2c(C)c(O)ccc2c(=O)c1-c1nncn1-c1ccccc1 | 37.8 | + | 7.7 | -48.5 | 103.0 | ?
C[n+]1ccccc1/C=C1\Sc2ccccc2N1CCO | 29.0 | nt | -9.3 | -127.0 | 130.0 | nt
C/C=C/c1ccc(OCCCNCC(C)O)c(OC)c1 (stereo not given) | -2.2 | i | 18.4 | 11.6 | 105.0 | -3.0
CCOC(=O)C1=C(CSc2nc(-c3ccncc3)ccc2C#N)OC(N)=C(C#N)C1c1cccnc1 (stereo not given) | 61.0* | + | 32.9 | 0.8 | 89.0 | 119.5*
O=C(O)c1cccc(-n2cccc2/C=C2\NC(=O)N(Cc3ccc(F)cc3)C2=O)c1 | 33.5 | + | 24.4 | 5.1 | 99.0 | 82.2
Cc1ccc(NC(=O)c2cc(S(=O)(=O)N3CCCCC3)c[nH]2)cc1Cl | nt | nt | nt | 5.3 | 95.0 | nt
Cc1ccc(C)c(N2CCN(C(=O)c3ccc4nc(-c5ccco5)c(-c5ccco5)nc4c3)CC2)c1 | 35.4 | i | 37.0 | 25.8 | 103.0 | 86.4*
CC(=O)N1CCCC(C)(C(=O)Nc2ccc3oc(C)nc3c2)C1 (stereo not given) | nt | nt | nt | 4.7 | 98.0 | nt
C/C(CC(=O)Nc1ccc([N+](=O)[O-])cc1)=N\NC(=O)c1ccccc1O | 33.9 | i | -1.5 | -14.0 | 96.0 | 82.3*
COc1cc(OC)cc(-c2c(Sc3ccccc3)c3cc(-c4ccc5c(c4)OCCO5)ccc3n2C)c1 | nt | nt | nt | nt | 94.0 | nt
CC(Cc1ccccc1)C(=O)NCc1ccncc1 (stereo not given) | -8.7 | i | 8.2 | 5.0 | 107.0 | 5.6
Cc1ccc(-n2c(C)cc(=O)cc2C)c(C)c1 | -3.9 | i | 12.5 | 5.5 | 103.0 | -11.8
CCN1CCCSC1=S | nt | nt | nt | -2.2 | 100.0 | nt
Cc1cc(C)nc(NC(=S)Nc2cccc(F)c2)c1 | -8.1 | i | 21.8 | 31.9 | 103.0 | -2.2
COc1ccc(NC(=O)c2noc3c2CCC3)cc1 | -1.4 | + | 43.7 | 2.8 | 94.0 | 106.6*
Cc1nn(C)c(Oc2cccc(Cl)c2)c1C=O | 10.1 | i | -15.9 | 1.3 | 74.0* | 1.1
O=C(C(=Cc1ccc(F)cc1)C(=O)c1ccccc1)c1ccccc1 | nt | nt | nt | -17.0 | 100.0 | nt
O=C(CNC(=O)c1cccs1)OCC(=O)c1ccc([N+](=O)[O-])cc1 | 15.8 | i | 54.8 | 4.9 | 99.0 | -6.2
c1ccc(CCn2nnnc2CN2CCCc3ccccc32)cc1 | 64.5* | ? | 12.0 | 51.4 | 168.0 | ?
NC(=O)c1sc2nc3c(c(-c4ccco4)c2c1N)CCC3 | 51.1 | + | 18.8 | 16.2 | 99.0 | 97.0*
c1csc(Cc2nn3c(-c4n[nH]c5c4CCC5)nnc3s2)c1 | -41.5 | + | 18.3 | -127.2 | 95.0 | 55.5
COc1ccccc1/C=c1\sc2nc(-c3ccccc3OC)nn2c1=O | 86.9* | i | nt | 12.1 | 95.0 | -10.5
CCc1nc2c(OCC(=O)c3ccc(F)cc3)cccn2c1N(C)C(=O)c1ccc(OC)cc1 | nt | nt | nt | 1.4 | 97.0 | nt

Assay outcomes as filed in PubChem.
